Measured values as given in PubChem BioAssay AID686979 (National Center for Advancing Translational Sciences (NCATS), 2013).
In all, about 420,000 compounds went through this assay and about 50,000 (12%) were called active. Entries that show only a call come without a potency. Roughly 26% stayed inconclusive and do not appear here. Calls follow the shape of the dose curve; as a rule, active = well fitted inhibition curve with a large enough effect; inconclusive = small, poorly fitted or top-dose-only effect; inactive = flat fitted curve, though single readings scatter. For the sample, actives were picked, then their nearest neighbours and some compounds at random.

assay: qHTS for Inhibitors of human tyrosyl-DNA phosphodiesterase 1 (TDP1): qHTS in cells in presence of CPT; conditions: chicken DT40 Tdp1-/-;hTDP1 cells + 20 nM CPT, ATP luminescence, 48 h; series mostly up to 46.2 µM; also: nearly all actives have a fitted effect of over 55% in size
Description: Human tyrosyl-DNA phosphodiesterase 1 (TDP1) is a novel repair gene, and we propose to use it as a new target for anticancer drug development. TDP1 is not an essential protein, but under treatment with topoisomerase I poison (camptothecin: CPT), TDP1 works as a critical factor for cell survival. To directly identify novel TDP1 inhibitors active in a cellular environment, we have knocked-out the Tdp1 gene in chicken DT40 cells (Tdp1-/-) and generated a complemented counterpart cells that contains a stable transfection of the human TDP1 gene (Tdp1-/-;hTDP1 cells). For the primary screen, Tdp1-/-;hTDP1 cells will be exposed to small molecules in the presence or absence of CPT, and their growth kinetics will be evaluated after 48 hours by measuring ATP activity. […] The hit compounds will then be evaluated in the presence or absence of CPT using Tdp1-/- cells. […] In tertiary assays, biochemical gel-based assays will be used to assess whether the hit compounds specifically target TDP1. To this end, we have screened this cell line against the MLSMR in two primary screens. In one screen we add CPT and in the other we screen in the absence of CPT; this AID represents the screen where CPT was present. NIH Chemical Genomics Center [NCGC] NIH Molecular Libraries Probe Centers Network [MLPCN] MLPCN Grant: MH095538 Assay Submitter (PI): Yves Pommier, NCI
DT40-hTDP1 cells with 20 nM Camptothecin (add 20 microL of 1 mM CPT stock in 1 L of cell culture medium) were dispensed at 400 cells/5microL/well in tissue culture treated 1536-well white wall/solid bottom assay plates (Greiner Bio-One North America, NC, U.S.A.) using a Multidrop Combi 8 channel dispenser (Thermo Fisher, Waltham, MA, USA). 23 nL compounds and controls were transferred using the pin tool (Kalypsys, San Diego, CA, USA) to the assay plates. The assay plates were then incubated at 37 masculineC for a minimum 48 hr. Three microL of Cell Titer Glo solution was added to the plates and incubated at RT in dark for 30 min. Luminescence was read using ViewLux (Perkin Elmer) with 1 sec exposure slow speed, high gain and 2x binning.
Potency is read from the fitted curve at half-maximal effect.

Compound	Potency
CC(=O)Nc1ccc(S(=O)(=O)NC(C)C(=O)OCCOc2ccc(F)cc2)cc1 (stereo not drawn)	inactive
CS(=O)(=O)N(CC(=O)NC1CCCC1)Cc1ccc(F)cc1	inactive
COc1ccc(Br)cc1S(=O)(=O)N1CCN=C1C	inactive
Oc1ccc(-c2cccc(-c3ccc(O)cc3)c2)cc1	inactive
O=C(Oc1ccc(C(=S)N2CCOCC2)cc1)c1ccc(F)cc1	inactive
O=C(O)CCCCC(=O)O	inactive
CCC(=O)N1c2ccc(S(=O)(=O)CCC(=O)N3CCN(c4ccccc4)CC3)cc2CC1C (stereo not drawn)	inactive
COc1ccc(/C=N/NS(=O)(=O)c2ccc(NC(C)=O)cc2)cc1	inactive
CC(C)CCNC(=O)CSc1nc2ccccc2nc1Cc1ccc(Cl)cc1	inactive
COC(=O)N/N=C/c1c[n+]([O-])c2ccccc2[n+]1[O-]	inactive
O=C(NCc1ccccn1)c1cc(Br)ccc1Cl	inactive
Cc1ccc(C)c(N2CCN(C(=O)CN3C(=O)COc4ccc(S(=O)(=O)N5CCCCCC5)cc43)CC2)c1	16.4 µM (active)
COc1ccc(S(=O)(=O)Nc2ccc3c(c2)OCO3)cc1Cl	inactive
CCOc1ccc(N(CC(=O)NCCc2ccc(F)cc2)S(=O)(=O)c2ccccc2)cc1	20.6 µM (active)
Cc1noc2ncnc(NCc3ccccc3Cl)c12	18.4 µM (active)
CC(=O)Nc1ccc(N2C(=O)C3C4C=CC(CC4)C3C2=O)cc1 (stereo not drawn)	inactive
Cn1c(SCC(=O)N/N=C/c2ccc(O)c(O)c2)nc2ccccc21	inactive
CN(O)C(=S)c1ccccc1	0.13 µM (active)
O=C(c1ccc(N2CCCC2=O)cc1)N1CCN(c2ccc(C(F)(F)F)cc2[N+](=O)[O-])CC1	3.66 µM (active)

Compound	Potency
O=C(Nc1ccc(N2CCN(C(=O)C3CC3)CC2)cc1)c1cccs1	inactive
O=S(=O)(c1ccc(-c2ccno2)s1)N1CCCCC1	inactive
COc1cc(NC(=O)c2ccccc2)c(OC)cc1NC(=O)Cc1ccccc1	inactive
Cc1ccc(CC2C(=O)N(c3ccc(F)cc3)C(=O)C2C)cc1 (stereo not drawn)	inactive
O=S(=O)(Cc1nnnn1-c1ccc(Br)cc1)c1ccc(F)cc1	inactive
COc1ccc(CNC(=O)C(C)n2nc(C)c3c(C)n(-c4ccccc4)nc3c2=O)c(OC)c1 (stereo not drawn)	16.4 µM (active)
Cc1ccc2c(c1)C1CN(C)CCC1N2S(=O)(=O)c1cccc(F)c1 (stereo not drawn)	inactive
O=C(CN1CCN(c2ccc(O)cc2)CC1)Nc1ccc(-c2ccccc2)cc1	inactive
CC(=O)NS(=O)(=O)c1ccc2c(c1)Cc1cc(S(=O)(=O)NC(C)=O)ccc1-2	inactive
CCOc1cccc(-c2nnc(SCC(=O)NC3CC3)n2C)c1	inactive
COC(=O)c1ccc(-c2nc3cc(NC(C)=O)ccc3o2)cc1	inactive
CN(C(=O)CN1CCN(c2cc(-c3ccc(OCc4ccccc4)cc3)ncn2)CC1)c1ccccc1	18.4 µM (active)
COc1cc(C)c(CN2CCc3nnc(C(C)NC(=O)c4cccnc4)n3CC2)cc1C (stereo not drawn)	inactive
O=C(NCCc1cccc(F)c1)C1CCCN(c2nc3ccccc3s2)C1 (stereo not drawn)	18.4 µM (active)
CCOc1ccc(NS(=O)(=O)c2ccc(N)cc2)nn1	inactive
Cc1ccc(C)c(S(=O)(=O)N2CCN(CC(=O)Nc3ccc([N+](=O)[O-])cc3)CC2)c1	14.6 µM (active)
CC1(C(=O)NCc2ccccc2)CSCC(=O)N1CCCn1ccnc1 (stereo not drawn)	inactive
Cc1c(NC(=O)C(C)OC(=O)c2ccccc2O)c(=O)n(-c2ccccc2)n1C (stereo not drawn)	inactive
CCCC12CN3CC(C)(CN(C1)C3c1ccccc1Cl)C2=O (stereo not drawn)	inactive
